ELG1 genotoxic: induces genotoxicity in HEK293T cells with luciferase-tagged ELG1; HEK293T ELG1-luciferase reporter, luminescence, 16 h; Potency, µM (series often up to 46 µM), without a hit: at the top dose activity change, positive = activation, usual class: activators; actives 1.3% (n = 330,000); AID 504466; further: % of control where 0% means no effect; nearly all actives have a fitted effect of over 60% in size
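After overnight (16 hr) compound treatment at 37 °C, ELG1-luciferase HEK293T cells were lysed with ONE-Glo; luminescence quantified 30 min later at room temperature.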
SMN2 splice up: increases expression of the SMN2 splice variant. AID 1458. HEK293 SMN2-luciferase splicing reporter, luminescence, 30-36 h. Potency, µM (series often up to 46.1 µM), for inactives: at the highest dose activity change, positive = activation, usual class: activators. actives 2.8% (n = 210,000); further: % of control where 0% means no effect; nearly all actives have a fitted effect of over 55% in size
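HEK293 cells carry an SMN2 minigene-luciferase reporter in which exon 7 inclusion puts luciferase in frame. Cells were seeded at 2000 cells/well, attached for 10-12 hours, then exposed to compounds for 30-36 hours at 37C before ONE-Glo luminescence.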
ELG1 DNA repair: ELG1-dependent DNA repair inhibition | AID 504467 | HEK293T ELG1-luciferase reporter, luminescence, 16 h; DNA damage induced by 5-fluorouridine | Potency, µM (top dose mostly 46.1 µM), without a hit: at the top dose activity change, negative = inhibition, hits mostly inhibitors | actives 2.3% (n = 330,000); further: on the % scale 0 is the no-effect control and ±100 the full control effect; nearly all actives have a fitted effect of over 55% in size
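Cells (2,000 per well) received 5-fluorouridine plus test compound or DMSO and were incubated 16 hr at 37 °C, 5% CO2. Luciferase activity was read by luminescence 30 min after ONE-Glo addition; signal suppression marked inhibition of damage-induced ELG1 function.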
FLuc counter: firefly luciferase modulation, counter-screen for miR-21 project | purified FLuc, Km substrates, luminescence inhibition | P08659 | Potency, µM (highest dose often 57.5 µM), for the others: at the highest dose activity change, negative = inhibition, usual class: inhibitors | actives 6.9% (n = 360,000);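 further: plate controls were vehicle for no effect and reference inhibitor for full effect; nearly all actives have a fitted effect of over 55% in size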
Target sequence (P08659 whole entry, looked up): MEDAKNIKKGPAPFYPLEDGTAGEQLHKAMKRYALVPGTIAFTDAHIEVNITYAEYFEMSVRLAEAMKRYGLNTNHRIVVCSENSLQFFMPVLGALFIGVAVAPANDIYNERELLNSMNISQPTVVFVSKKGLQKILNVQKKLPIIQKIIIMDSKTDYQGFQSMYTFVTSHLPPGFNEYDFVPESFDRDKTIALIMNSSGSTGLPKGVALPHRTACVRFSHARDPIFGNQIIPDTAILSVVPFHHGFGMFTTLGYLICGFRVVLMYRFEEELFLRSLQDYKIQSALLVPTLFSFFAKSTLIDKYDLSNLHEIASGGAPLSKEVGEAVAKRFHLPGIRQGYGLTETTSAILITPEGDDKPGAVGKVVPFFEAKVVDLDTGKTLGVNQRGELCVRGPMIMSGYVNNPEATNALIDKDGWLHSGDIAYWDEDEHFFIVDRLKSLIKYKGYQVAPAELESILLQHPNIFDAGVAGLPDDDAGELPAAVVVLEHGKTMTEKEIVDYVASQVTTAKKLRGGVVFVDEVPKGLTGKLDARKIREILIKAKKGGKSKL
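Purified P. pyralis luciferase, 10 nM final, with Km-level 10 uM D-luciferin and 10 uM ATP in 50 mM Tris acetate pH 7.5, 10 mM Mg acetate, 0.01% Tween-20, 0.05% BSA; 6-point qHTS titration about 60 µM downward; luminescence read.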
Rab9 prom act: Rab9 promoter activation; Huh7 Rab9 promoter-luciferase reporter, luminescence, 24 h; Potency, µM (top dose mostly 9.22 µM), for inactives: at the top dose activation, negative = inhibition, hits mostly activators; actives 2.8% (n = 320,000); AID 485297; further: % of control where 0% means no effect; nearly all actives have a fitted effect of over 60% in size
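Huh7 cells stably carrying a Rab9 promoter-luciferase reporter, 1500 cells per well in OP-MEM I with 10% FBS, treated with compound 24 hours at 37C. Luciferase activity read by luminescence after 10 minutes with Amplite reagent.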
NPC1 promoter act: activators of NPC1 promoter; Huh7 NPC1 promoter luciferase reporter, 24 h; Potency, µM (series often up to 9.22 µM), for inactives: at the highest dose activation, usual class: activators; actives 2.4% (n = 320,000); AID 485313; further: % of control where 0% means no effect; nearly all actives have a fitted effect of over 60% in size
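Stable NPC1-promoter luciferase Huh7 line; cpd (DMSO) 24 h, 37 °C, 5% CO2; Amplite luciferase reagent 10 min RT; luminescence readout. qHTS format.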
An asterisk follows results filed as active; ? = inconclusive; · = no result given; [ ] = another dose, or the depositor's remark. Shown are actives, neighbours in structure and some others; about 9.3% of the full set was active somewhere. The call rests on the fitted dose curve; in most records, active means well fitted curve in the direction sought with a large enough effect; inconclusive means small, poorly fitted or top-dose-only effect, or another doubt; inactive means no such curve, though single readings can be large; an effect the other way counts as inactive or inconclusive. Potency means the concentration at half of the fitted maximal effect.

SMILES	ELG1 genotoxic	SMN2 splice up	ELG1 DNA repair	FLuc counter	Rab9 prom act	NPC1 promoter act
O=C(CCN1C(=O)S/C(=C\C=C\c2ccccc2)C1=O)Nc1ccc(O)cc1	13µM*	·	?	?	3.5µM*	3.5µM*
Cc1cc(C)nc(SC(C)C(=O)O)n1 (centres undefined)	-3%	5%	16%	1%	21%	1%
CS(=O)(=O)c1ccc(C(=O)NCC(c2ccco2)N2CCCCC2)cc1 (centres undefined)	2%	4%	16%	1%	-2%	-5%
O=c1c2ccccc2nc(/C=C/c2cc(Br)ccc2O)n1CCCO	-22%	·	?	3%	-15%	-8%
Cc1ccc2cc(CN(CCCO)S(=O)(=O)c3cccc4nsnc34)c(=O)[nH]c2c1	0%	-23%	9.2µM*	-1%	9%	6%
O=C(COc1ccc2ccccc2c1)NNC(=O)Cc1cccc2ccccc12	1%	-16%	24%	3%	0%	-5%
CCCCc1nnc(NC(=O)C2CCCO2)s1 (centres undefined)	15%	35µM*	?	-2%[2.3 µM]	28%	11%
CCOC1CCc2c(C)nc(N)nc2S1 (centres undefined)	-3%	·	0%	-2%	0%	-4%
Clc1ccc(COn2c(-c3ccc(Cl)cc3)nc3ccccc32)cc1	-2%	-24%	16%	?	4%	-4%
CC(C)CCNC(=O)COc1ccc2c(c1)C(=O)CC(C)(C)O2	?	17%	?	-19%	23%	9%
CC1(C(=O)OCC(=O)c2c[nH]c3ccccc23)CC1(Cl)Cl (centres undefined)	?	?	?	6.7µM*	3.2µM*	4µM*
Cc1ccc2cccc(NC(=O)c3ccc(-c4cccc(Cl)c4)o3)c2n1	·	-2%	·	-5%	·	·
Nc1ccc(-c2nc3ccccc3s2)cn1	9.2µM*	·	?	4.8µM*	1.6µM*	1.3µM*
O=C(NC(=O)c1ccccc1F)OCc1ccc(Cl)cc1Cl	2%	·	10%	12µM*	13%	8%
COC(=O)CCC(=O)OC1(C)C(=O)C2=CN(C3CC3)C(c3ccc(OC)cc3)=CC2=C(Br)C1=O (centres undefined)	·	-4%[9.22 µM]	·	·	·	·
CN1CSC2=C(C#N)C(c3cccc(OCc4ccccc4)c3)CC(=O)N2C1 (centres undefined)	8%	-14%	3%	?	-7%	1%
COc1ccccc1OCc1nc2ccccc2[nH]1	?	11µM*	?	11µM*	2µM*	2.5µM*
COc1ccc2nc(NC(=O)CS(=O)(=O)Cc3ccccc3)sc2c1	5%	15%	24%	?	11%	-1%
NNC(=O)COc1ccccc1[N+](=O)[O-]	0%	·	6%	2%	-4%	-2%
Cc1nn(C)c(=O)n1-c1ccc(Oc2ccccc2)cc1	0%	8%	21%	1%	-1%	-3%
Cc1nc(C)c(-c2csc(Nc3ccc(C(=O)O)c(O)c3)n2)s1	-4%	·	0%	12µM*	4%	-2%
O=C(CSCC(=O)N1CCCCC1)Nc1nc(-c2cccs2)cs1	8%	19%	?	-17%	11%	11%
O=C(Nc1nc2ccccc2[nH]1)C1CCC1	?	13µM*	?	17µM*	2.8µM*	?
O=C(NCCc1cccc(Cl)c1)c1ccc2c(c1)OCO2	2.6µM*	·	?	1.5µM*	0.45µM*	0.32µM*
CC(=O)N1N=C(c2ccc(C)cc2)OC1c1ccc(Br)cc1 (centres undefined)	-3%	·	4%	-3%	9%	-1%
SMILES	ELG1 genotoxic	SMN2 splice up	ELG1 DNA repair	FLuc counter	Rab9 prom act	NPC1 promoter act
CC(C)(C)NC(=S)N/N=C\c1ccc(-c2ccc([N+](=O)[O-])cc2)o1	-4%	·	21µM*	?	12%	13%
Cc1cc(OCC(=O)Nc2ccc(CCO)cc2)c2c(C)c(C)c(=O)oc2c1	?	·	?	-19%	15%	-7%
COc1ccc(NC(=S)N(CCc2c(C)[nH]c3ccc(C)cc23)Cc2cccs2)cc1	-11%	-13%	?	-2%	-8%	-2%
O=C(NC12CC3CC(CC(C3)C1)C2)c1ccc([N+](=O)[O-])o1	-1%	·	-15%	?	4%	1%
COc1cccc(-c2nc(-c3ccncc3)no2)c1	?	·	?	5.4µM*	1.4µM*	2.8µM*
Cc1csc(SCC(=O)c2cc(C)n(Cc3cccs3)c2C)n1	?	-62%	?	0.17µM*	0.32µM*	?
CCOc1ccc(Nc2nc(N)nc(CCl)n2)cc1	10%	·	?	3µM*	-53%	-43%
CC1Cc2ccccc2N1C(=O)COC(=O)/C=C/c1ccc(F)cc1 (centres undefined)	1%	·	?	4%	-1%	-7%
O=C1NC(=Nc2ccccc2)S/C1=C\c1cccnc1	6%	·	17%	?	-1%	2%
O=C(CN1C(=O)S/C(=C\C=C\c2ccccc2)C1=O)Nc1cccc(O)c1	?	71%	?	12µM*	?	21%
Cc1ccn2c(Nc3ccc4c(c3)OCCO4)c(-c3ccccc3O)nc2c1	·	5%	·	?	·	·
O=C(NCc1ccc(F)cc1)C(c1ccccc1)c1ccccc1	-2%	·	-19%	8%	3%	-6%
CC1CCCC(NS(=O)(=O)c2cc(Br)cnc2N)C1C (centres undefined)	0%	·	18%	1%	-4%	-8%
COC(=O)c1cc(C(=O)N2CCN(c3cccc(C)c3C)CC2)cc([N+](=O)[O-])c1	-7%	-22%	?	2%	-21%	-32%
O=C(CCCOc1ccc(Cl)cc1Cl)Nc1cccnc1	1%	-18%	?	?	-1%	-2%
COc1cc2[nH]c(=O)n(CCC(=O)N3CCN(c4cc(Cl)ccc4C)CC3)c(=O)c2cc1OC	-3%	-26%	8.2µM*	1%	-2%	-5%
CCOC(=O)N1CCN(C(=O)C2CCN(S(=O)(=O)c3cc(Cl)ccc3Cl)CC2)CC1	-1%	-31%	?	0%	0%	-3%
COc1ccc(-c2nnc(SCC(=O)Nc3ccccc3)n2C)cc1	-5%	-17%	1%	-1%	7%	10%
O=C(O)c1ccc(N/N=C/c2cn(Cc3ccc(F)cc3)c3ccccc23)cc1	12µM*	·	?	8.5µM*	2.8µM*	2µM*
O=C(O)Cc1ccc(OCc2ccc(Cl)nc2)cc1	-10%	-3%	?	15µM*	1%	9%
CCc1ccc(NC(=O)CCC(=O)c2ccccc2)cc1	3%	·	6%	13µM*	-6%	0%
COc1ccccc1-c1c(C(F)(F)F)oc2c(CN(C)C)c(O)ccc2c1=O	2%	·	-6%	-1%	3%	5%
O=C(CSCC(=O)N1CCCCC1)Nc1nc(-c2ccc(Cl)s2)cs1	8%	4%	?	?	?	3%
Cc1ccc(NC(=O)c2ccc3ccccc3n2)nc1	9.2µM*	3.2µM*	?	1.7µM*	3.5µM*	2.5µM*

Assay outcomes: PubChem, National Center for Advancing Translational Sciences (NCATS)
